Hit rate of the full screen: of about 50,000 compounds, about 800 (1.6%) showed an effect of 50% or more. Many of the other results were omitted from the sample, so strong results are more common in it than they were.
What follows are compounds tested against Bcl-2-like protein 10 (Homo sapiens) (UniProt Q9HD36) (assay: TR3 peptide-Bcl-B binding displacers, biochemical primary FP assay, phenotype converters (AID 1240;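 further: 0% = Bcl-B with tracer peptide and DMSO and 100% = tracer peptide lacking Bcl-B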)). Conditions: GST-Bcl-B / FITC-TR3 peptide fluorescence polarization; stronger effect = higher value; compound at 3.75 mg/L.
Chain of Bcl-2-like protein 10 (Homo sapiens) (Q9HD36 whole entry, looked up): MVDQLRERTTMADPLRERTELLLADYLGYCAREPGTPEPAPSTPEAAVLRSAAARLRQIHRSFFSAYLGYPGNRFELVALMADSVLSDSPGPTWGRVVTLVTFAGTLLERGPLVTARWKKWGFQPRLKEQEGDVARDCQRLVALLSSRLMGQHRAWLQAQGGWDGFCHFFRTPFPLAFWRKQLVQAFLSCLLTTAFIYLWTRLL

Structure (SMILES)	displacement [%]
O=C1C=CC(=O)N1c1ccc(Cl)cc1[N+](=O)[O-]	-9
CCOC(=O)/C=C/C(=O)Nc1sc(C)c(C)c1C(N)=O	-2
N#C/C(=C\c1cccs1)c1nc(-c2ccc(Br)cc2)cs1	5.9
CC1=Nc2ccccc2/C1=C\c1c(O)n(-c2ccccc2)c(=O)[nH]c1=O	-3.1
O=C(Nc1sc2c(c1C(=O)Nc1ccccn1)CCCCC2)c1ccccc1	95
Cc1ccccc1OCCn1cc(/C=C2/SC(=S)N(C)C2=O)c2ccccc21	11.6
O=c1c(-c2ccccc2)coc2cc(OCc3ccccc3Cl)ccc12	20.7
O=c1oc2cc([N+](=O)[O-])ccc2nc1/C=C(\O)c1cccc(Br)c1	3
CCc1ccc(/C=C2\C(=O)NN(c3ccc(Cl)c(Cl)c3)C2=O)cc1	5.7
CCOC(=O)C1=C(C)NC(C)=C(C(=O)OCC)C1c1cccs1	-5.1
Cc1ccc(C23CC4CC(CC(C(=O)Nc5ccc(F)cc5F)(C4)C2)C3)cc1	-3.1
COc1cc(/C=C2\C=C(c3ccc(Br)cc3)OC2=O)c([N+](=O)[O-])cc1OC	55
COc1cccc(-n2c(O)c(C=Nc3cccc(Cl)c3)c(=O)[nH]c2=O)c1	-3.7
Nc1ccc2c(c1)C(=O)c1ccccc1C2=O	6.9
Cc1ccccc1NC(=O)CCCN1C(=O)/C(=C/c2cccc3c2OCO3)SC1=S	94.9
Nc1cccc2c1C(=O)c1c(N)cccc1C2=O	-4.2
CCc1cc2c(=O)c(-c3nc4ccccc4s3)coc2c(CN2CCOCC2)c1O	1
CCOc1cc(/C=C2\SC(=Nc3cccc(Cl)c3C)NC2=O)ccc1O	-11.7
O=C(Nc1ccc(I)cc1)/C(=C\c1cccc([N+](=O)[O-])c1)NC(=O)c1cccs1	-0.6
CCOC(=O)c1c(NC(=O)c2cc(OCC)c(OCC)c(OCC)c2)sc(C)c1C	-6.2
COc1cc(/C=C2\C=C(c3ccc(Cl)cc3)OC2=O)c([N+](=O)[O-])cc1OC	-11.8
COc1ccc(C2=C/C(=C/c3cccs3)C(=O)O2)cc1	7.8
CC(C)CN1C(=O)/C(=C/c2cn(-c3ccccc3)nc2-c2cccs2)SC1=S	34.6

Structure (SMILES)	displacement [%]
CCOC(=O)c1c(NC(=O)C(Cl)(Cl)Cl)sc2c1CCC2	-3.5
COc1ccc(/C=C/C(=O)c2ccc(Br)cc2)cc1[N+](=O)[O-]	12.9
O=C(Cc1ccc([N+](=O)[O-])cc1)NCc1ccccn1	14.1
Cc1ccccc1-c1cc(C(=O)N2CCOCC2)c2ccccc2n1	4
Cc1cccc(N2C(=O)Cn3c2nc2c3c(=O)n(C)c(=O)n2C)c1	-5.8
CCOc1ccc2oc(-c3ccccc3)c(C(=O)O)c2c1	5.4
CN(C)/C=C1\C(=O)N/C(=C/c2ccc(Br)cc2)C1=O	7.9
Cc1cc(Cl)ccc1OCC(=O)Nc1nc2ccc(Cl)cc2s1	-7.8
CCOC(=O)C1=C(O)/C(=C/c2ccc(N(C)C)cc2)SC1=Nc1ccc(OC)cc1	3.8
CCOC(=O)C1=CN(c2ccc(OCC)cc2)C=C(C(=O)OCC)C1c1ccccc1F	-12.6
COc1cc(/C=C2\SC(=NCc3ccccc3)N(Cc3ccccc3)C2=O)cc(Br)c1O	-5.7
O=C1S/C(=C/c2ccc(-c3cccc([N+](=O)[O-])c3)o2)C(=O)N1c1ccccc1	111
CCc1ccccc1NC(=O)c1c(NC(=O)c2ccccc2Cl)sc2c1CCC2	61.2
Cc1ccc(CN2CCN(/N=C/c3ccc(C(=O)O)cc3)CC2)cc1	16.4
O=C(Nc1ccc(Br)cc1)C1C(c2ccccc2)=C1c1ccccc1	-6.7
Cc1c(/C=C2\C(=O)NC(=O)N(c3ccc(Cl)cc3)C2=O)c2ccccc2n1C	104
O=C1CCNc2c(Cl)cc(Cl)cc21	88.6
CCn1nnnc1-c1ccc(OC)c(S(=O)(=O)Nc2ccc(Cl)cc2)c1	9.3
C=CCN1C(=O)/C(=C\c2ccc(-c3cc(Cl)cc(Cl)c3)o2)SC1=S	1.7
O=[N+]([O-])c1cccc2c1NC(c1ccc(Cl)cc1)C1CC=CC21 (stereo not drawn)	7.5
CCc1nc2ccccc2n1CC(O)COC1CCCCC1 (stereo not drawn)	-10.7
COc1cc(/C=C2\C(=O)NC(=O)N(c3ccc(C)cc3)C2=O)ccc1OCc1ccc([N+](=O)[O-])cc1	70
COc1ccccc1N=Cc1c(O)c(C(=O)Nc2ccccc2)cc2ccccc12	105

Structure (SMILES)	displacement [%]
COc1ccc(C2CC(=O)C3=C(C2)Nc2ccccc2NC3c2cccs2)cc1OC (stereo not drawn)	-4.5
COc1cc(C(=O)Nc2ccc(Br)cc2C(=O)c2cc(OC)c(OC)c(OC)c2)cc(OC)c1OC	22.3
COc1ccc(N=Cc2c(O)n(-c3ccccc3OC)c(=O)[nH]c2=O)cc1	9.4
CCc1cc(=O)oc2cc(OC(C)=O)ccc12	12.3
CC1(C)CC(NCC(=O)OC2CCCCC2)CC(C)(C)N1	12.1
O=C(Nc1ccc(-c2nc3ccccc3s2)cc1)c1cc2ccccc2o1	-6.9
O=C(Nc1ccc(NC(=O)c2cccc(Br)c2)cc1)c1ccccc1	0
CC1=C(C(=O)OC2CCCC2)C(c2ccc(Cl)cc2)NC(=O)N1 (stereo not drawn)	7.3
Cc1cccc(OCC(=O)O/N=C(\N)c2cccc(C)c2)c1	-9.8
Cc1c(Cc2ccccc2)sc(NC(=O)c2ccc(-c3ccccc3)cc2)c1C(N)=O	-1.3
COc1cc(C=C2C(=O)N(C)C(=O)N(C)C2=O)ccc1OCCOc1ccc([N+](=O)[O-])cc1	26.1
COc1ccc(/C=C2\SC(=S)N(NC(=O)c3cccnc3)C2=O)cc1	3.4
COc1ccc(C2=C/C(=C\c3ccc(OC(C)=O)cc3)C(=O)O2)cc1	110
COc1ccccc1NC(=O)CSc1nc2ccc(N3C(=O)c4ccccc4C3=O)cc2s1	84.2
CCOC(=O)C(=O)Nc1ccc(S(=O)(=O)Nc2nccc(C)n2)cc1	27.4
Clc1ccc2nc(N/N=C/c3ccc4c(c3)OCO4)nc(-c3ccccc3)c2c1	83.7
Cc1cc(C)cc(N=CC2=C(O)CC(c3ccccc3)CC2=O)c1 (stereo not drawn)	84.1
CCOC(=O)N1CCN(C(=O)Nc2ccc3nc4c5ccccc5c5ccccc5c4nc3c2)CC1	22.4
CCOc1ccc(/C=C2\SC(=S)N(CCC(=O)N3CCN(C)CC3)C2=O)cc1	1.2
Cc1no[n+]([O-])c1COc1ccc(/C=C2\SC(=S)NC2=O)cc1	-27.5
CC1(C)Nc2ccccc2N(Cc2ccc(Cl)c(Cl)c2)C1=O	-7.9
Cc1cccc(NC(=O)c2ccc(-c3ccc(C)c(Cl)c3)o2)c1	69.8

— PubChem BioAssay AID1240 (Sanford-Burnham Center for Chemical Genomics, 2008)
